Assay results: PubChem BioAssay (NCI)
About 79,000 compounds went through this panel and 15% of them were active in at least one assay; those are over-represented in the sample as a whole. The source made the active and inactive calls. Cut-off read from the data, not from the text of the source: active = growth inhibition above about 70%; inactive = the rest.

How the values were obtained:
[1] = NCI Yeast Anticancer Drug Screen. Data for the rad50 strain (AID 155);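 note: 0% = growth of vehicle-only cultures of the same strain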; details: S. cerevisiae rad50 strain growth inhibition, hits give high values
Method in brief: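 Inhibition values express reduced yeast growth in compound-treated cultures relative to vehicle-treated controls.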

[2] = NCI Yeast Anticancer Drug Screen. Data for the mec2-1 strain (AID 157); details: S. cerevisiae mec2-1 strain, hits give high values
Method in brief: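 Yeast mec2-1 mutant treated with compound. Readout: growth inhibition vs vehicle controls.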

[3] = NCI Yeast Anticancer Drug Screen. Data for the sgs1 mgt1 strain (AID 161);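 note: 0% = growth of cultures given vehicle only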; details: S. cerevisiae sgs1 mgt1 strain, hits give high values
Method in brief: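 Read-out: growth inhibition vs vehicle controls. Cells: mutant yeast strain deficient in DNA damage repair.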

[4] = NCI Yeast Anticancer Drug Screen. Data for the cln2 rad14 strain (AID 165);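 note: 0% = growth equal to vehicle treated cultures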; details: S. cerevisiae cln2 rad14 strain, hits give high values
Method in brief: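 cln2 rad14 yeast strain; compound exposure; growth inhibition read vs vehicle controls.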

[5] = NCI Yeast Anticancer Drug Screen. Data for the bub3 strain (AID 167); details: S. cerevisiae bub3 mutant strain, hits give high values
Method in brief: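 Steps: expose the mutant yeast strain to compound; grow alongside vehicle-treated cultures; measure growth; express inhibition against the vehicle cultures.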

[6] = NCI Yeast Anticancer Drug Screen. Data for the mlh1 rad18 strain (AID 175); details: S. cerevisiae mlh1 rad18 strain growth inhibition, hits give high values
Method in brief: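 Yeast w/ defined DNA-repair lesions; compound exposure; growth vs vehicle controls → % inhibition.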

[7] = at 5.0 µM (retest, dose inferred, filed as 0.5)
[8] = at 50.0 µM (retest, dose inferred, filed as 5.0)

Measured: growth inhibition

CCCCOOC(=O)c1ccccc1C(=O)OOCCCC
inactive: [1]; [7] 47% | [2]; [7] 33% | [3]; [7] 41% | [4]; [7] 51% | [5]; [7] 30%
active: [1]; [8] 99% | [1]; at 50.0 µM 99.3% | [2]; [8] 100% | [2]; at 50.0 µM 99.5% | [3]; [8] 100% | [3]; at 50.0 µM 99% | [4]; [8] 99% | [4]; at 50.0 µM 98.7% | [5]; [8] 100% | [5]; at 50.0 µM 99.5% | [6]; [7] 70% | [6]; [8] 99% | [6]; at 50.0 µM 98.8%

Oc1cc(Cl)c(Cl)cc1Cl.[Cu+2]
inactive: [2]; [7] 45% | [3]; [7] 48% | [4]; [7] 21%
active: [1]; [7] 78% | [1]; [8] 96% | [1]; at 50.0 µM 99% | [2]; [8] 98% | [2]; at 50.0 µM 98.9% | [3]; [8] 70% | [3]; at 50.0 µM 99.3% | [4]; [8] 98% | [4]; at 50.0 µM 97.7% | [5]; [7] 97% | [5]; [8] 97% | [5]; at 50.0 µM 99% | [6]; [7] 91% | [6]; [8] 97% | [6]; at 50.0 µM 99.2%

O=C(O)C(F)(F)C(F)(F)C(=O)O
inactive: [1]; [7] 8% | [1]; [8] -3% | [1]; at 50.0 µM 0.35% | [2]; [7] 3% | [2]; [8] 0% | [2]; at 50.0 µM -1.4% | [3]; [7] -5% | [3]; [8] -2% | [3]; at 50.0 µM 4.8% | [4]; [7] 6% | [4]; [8] 1% | [4]; at 50.0 µM -16.1% | [5]; [7] 5% | [5]; [8] 26% | [5]; at 50.0 µM -3.15% | [6]; [7] 5% | [6]; [8] -2% | [6]; at 50.0 µM 5.25%

CC(=O)Oc1ccc(/C=C/[N+](=O)[O-])cc1
active: [1]; [8] 95% | [1]; at 50.0 µM 98.9% | [2]; [8] 99% | [2]; at 50.0 µM 99.5% | [3]; [8] 99% | [3]; at 50.0 µM 93.1% | [4]; [8] 82% | [4]; at 50.0 µM 82% | [5]; [8] 99% | [5]; at 50.0 µM 99.4% | [6]; [8] 98% | [6]; at 50.0 µM 98.3%
inactive: [1]; [7] 27% | [2]; [7] 6% | [3]; [7] 12% | [4]; [7] -2% | [5]; [7] 5% | [6]; [7] 12%

C/C(CC(=O)Nc1ccc([N+](=O)[O-])cc1)=N\Nc1ccc([N+](=O)[O-])cc1[N+](=O)[O-]
active: [1]; [7] 76% | [1]; at 50.0 µM 72%
inactive: [1]; [8] 45% | [2]; [7] 48% | [2]; [8] 47% | [2]; at 50.0 µM 15.9% | [3]; [7] 48% | [3]; [8] 40% | [3]; at 50.0 µM 7.6% | [4]; [7] 33% | [4]; [8] 53% | [4]; at 50.0 µM -33.9% | [5]; [7] 17% | [5]; [8] 34% | [5]; at 50.0 µM 32.5% | [6]; [7] 67% | [6]; [8] 36% | [6]; at 50.0 µM 61.9%

O=c1oc2cc(O)ccc2c(O)c1C(c1ccc(/C=C/c2ccccc2)cc1)c1c(O)c2ccc(O)cc2oc1=O
inactive: [1]; [7] 43% | [2]; [7] 19% | [3]; [7] -20% | [4]; [7] 14% | [5]; [7] 15% | [5]; [8] 42% | [6]; [7] 8%
active: [1]; [8] 98% | [1]; at 50.0 µM 89% | [2]; [8] 99% | [2]; at 50.0 µM 91.8% | [3]; [8] 97% | [3]; at 50.0 µM 89.8% | [4]; [8] 98% | [4]; at 50.0 µM 90.7% | [5]; at 50.0 µM 86% | [6]; [8] 99% | [6]; at 50.0 µM 92.5%

O=[N+]([O-])/C=C\c1ccccc1
inactive: [1]; [7] 65% | [2]; [7] 17% | [3]; [7] 20% | [4]; [7] 14% | [5]; [7] 39% | [6]; [7] 26%
active: [1]; [8] 99% | [1]; at 50.0 µM 92.8% | [2]; [8] 99% | [2]; at 50.0 µM 95.2% | [3]; [8] 99% | [3]; at 50.0 µM 91.8% | [4]; [8] 99% | [4]; at 50.0 µM 82.7% | [5]; [8] 99% | [5]; at 50.0 µM 97% | [6]; [8] 99% | [6]; at 50.0 µM 79%

O=[N+]([O-])/C=C/c1ccc(Cl)cc1[N+](=O)[O-]
active: [1]; [7] 97% | [1]; [8] 98% | [1]; at 50.0 µM 99.2% | [2]; [7] 98% | [2]; [8] 99% | [2]; at 50.0 µM 99.6% | [3]; [7] 99% | [3]; [8] 99% | [3]; at 50.0 µM 99.5% | [4]; [7] 98% | [4]; [8] 97% | [4]; at 50.0 µM 99.3% | [5]; [7] 99% | [5]; [8] 99% | [5]; at 50.0 µM 99.4% | [6]; [7] 96% | [6]; [8] 99% | [6]; at 50.0 µM 99.2%

C[As](C)SCCC(N)C(=O)NC(CCS[As](C)C)C(=O)O (stereo not given)
inactive: [1]; [7] 30% | [2]; [7] 20% | [3]; [7] -3% | [4]; [7] 35% | [5]; [7] 2% | [6]; [7] 27%
active: [1]; [8] 98% | [1]; at 50.0 µM 88.9% | [2]; [8] 99% | [2]; at 50.0 µM 90.8% | [3]; [8] 99% | [3]; at 50.0 µM 89.8% | [4]; [8] 98% | [4]; at 50.0 µM 92.2% | [5]; [8] 97% | [5]; at 50.0 µM 90% | [6]; [8] 99% | [6]; at 50.0 µM 75.5%

O=C1C(F)=C(N2CC2)C(=O)C(N2CCOCC2)=C1N1CC1
active: [1]; [7] 94% | [1]; [8] 98% | [1]; at 50.0 µM 90% | [2]; [7] 99% | [2]; [8] 98% | [2]; at 50.0 µM 89.8% | [3]; [7] 98% | [3]; [8] 98% | [3]; at 50.0 µM 89.8% | [4]; [7] 98% | [4]; [8] 96% | [4]; at 50.0 µM 84.5% | [5]; [7] 99% | [5]; [8] 97% | [5]; at 50.0 µM 91.9% | [6]; [7] 97% | [6]; [8] 97% | [6]; at 50.0 µM 92%
